What all share (conditions): mRNA level, 48 h; actives raise or lower the signal
Read-out in assay [1]: Tumor necrosis factor receptor superfamily member 6 (Homo sapiens) (UniProt P25445)
As to the kind of experiment: LTEA_HepaRG_FAS: Life Technologies and Expression Analysis (LTEA) Assay for Fas cell surface death receptor (FAS) using HepaRG (AID 2283447). In a few lines: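 Differentiated human HepaRG cells, pre-cultured 48 h, were exposed in duplicate for 48 h to 8-point half-log concentrations (top 100 uM, 0.5% DMSO) in serum-free induction medium; FAS mRNA measured by qRT-PCR, normalized to ACTB/GAPDH/POLR2A, bidirectional fit versus DMSO.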

Read-out in assay [2]: Fatty acid synthase (Homo sapiens) (UniProt P49327)
As to the kind of experiment: LTEA_HepaRG_FASN: Life Technologies and Expression Analysis (LTEA) Assay for Fatty Acid Synthase (FASN) using HepaRG (AID 2283448). In a few lines: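 Transcript-level assay: HepaRG liver cells are treated for 48 h across an eight-point range topping at 100 uM, and FASN mRNA, normalized to three housekeeping genes, is compared with DMSO controls in both directions.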

Read-out in assay [3]: Cyclin D2 (CCND2), CCND2 (gene 894)
As to the kind of experiment: LTEA_HepaRG_CCND2: Life Technologies and Expression Analysis (LTEA) Assay for Cyclin D2 (CCND2) using HepaRG (AID 2283449).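 Also: CCND2 transcript measured by TaqMan qRT-PCR and normalised to three housekeeping genes.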 In a few lines: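 Differentiated human HepaRG cells were exposed for 48 h in serum-free induction medium to eight half-log concentrations topping at 100 uM (0.5% DMSO vehicle). CCND2 mRNA was quantified by TaqMan qRT-PCR, normalised to ACTB, GAPDH and POLR2A, and fitted bidirectionally against DMSO.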

Read-out in assay [4]: Cyclin Dependent Kinase Inhibitor 1A (CDKN1A), CDKN1A (gene 1026)
As to the kind of experiment: LTEA_HepaRG_CDKN1A: Life Technologies and Expression Analysis (LTEA) Assay for Cyclin Dependent Kinase Inhibitor 1A (CDKN1A) using HepaRG (AID 2283450). In a few lines: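 HepaRG, 48 h dosing, 8-pt half-log series from 100 uM top, 0.5% DMSO vehicle, duplicates. Readout: TaqMan qRT-PCR of CDKN1A transcript, housekeeping-normalized (ACTB, GAPDH, POLR2A). Up/down curve fit relative to DMSO.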

Read-out in assay [5]: catalase (CAT), CAT (gene 847)
As to the kind of experiment: LTEA_HepaRG_CAT: Life Technologies and Expression Analysis (LTEA) Assay for catalase (CAT) using HepaRG (AID 2283452). In a few lines:
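Differentiated HepaRG cells in serum-free induction medium were dosed 48 h in duplicate, eight half-log concentrations from 100 uM in 0.5% DMSO. Transcript measured by TaqMan qRT-PCR, normalised to ACTB/GAPDH/POLR2A, fitted bidirectionally against DMSO.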

Read-out in assay [6]: flavin-containing dimethylaniline monooxygenases 3 (FMO3), FMO3 (gene 2328)
As to the kind of experiment: LTEA_HepaRG_FMO3: Life Technologies and Expression Analysis (LTEA) Assay for flavin-containing dimethylaniline monooxygenases 3 (FMO3) using HepaRG (AID 2283453). In a few lines: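 HepaRG, 48 h exposure, 8-pt half-log series from 100 uM, 0.5% DMSO vehicle, duplicates; FMO3 transcript by Fluidigm TaqMan qRT-PCR, housekeeping-normalized; gain/loss fit vs DMSO.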

Read-out in assay [7]: Cytochrome P450 (CYP1A1), CYP1A1 (gene 1543)
The assay can be described thus: LTEA_HepaRG_CYP1A1: Life Technologies and Expression Analysis (LTEA) Assay for Cytochrome P450 (CYP1A1) using HepaRG (AID 2283454). In a few lines:
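qRT-PCR read-out: CYP1A1 transcript normalized to three housekeeping genes, fitted bidirectionally against 0.5% DMSO vehicle baseline. Human HepaRG cells, 48 h chemical exposure, 8-point half-log series topping at 100 uM.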

Read-out in assay [8]: CFLAR gene, CFLAR (gene 8837)
As to the kind of experiment: LTEA_HepaRG_CFLAR: Life Technologies and Expression Analysis (LTEA) Assay for CFLAR gene using HepaRG (AID 2283455). In a few lines:
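HepaRG cells were plated for 48 h, switched to serum-free induction medium, then exposed in duplicate for 48 h to 8 concentrations (top 100 uM, half-log steps, 0.5% DMSO). CFLAR mRNA was measured by qRT-PCR, normalized to ACTB, GAPDH and POLR2A.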

Read-out in assay [9]: Forkhead box O1 (FOXO1), FOXO1 (gene 2308)
The assay can be described thus: LTEA_HepaRG_FOXO1: Life Technologies and Expression Analysis (LTEA) Assay for Forkhead box O1 (FOXO1) using HepaRG (AID 2283456). In a few lines:
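Differentiated human HepaRG cells in serum-free induction medium were exposed in duplicate for 48 h to eight half-log concentrations (top 100 uM, 0.5% DMSO). FOXO1 mRNA was measured by TaqMan qRT-PCR, normalised to ACTB, GAPDH and POLR2A, and fitted bidirectionally against DMSO.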

Read-out in assay [10]: growth arrest and DNA damage 45 (GADD45A), GADD45A (gene 1647)
As to the kind of experiment: LTEA_HepaRG_GADD45A: Life Technologies and Expression Analysis (LTEA) Assay for growth arrest and DNA damage 45 (GADD45A) using HepaRG (AID 2283458). In a few lines: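 Human HepaRG liver cells are treated in duplicate for 48 h with chemicals in 0.5% DMSO, highest concentration 100 uM. Expression is read by qRT-PCR and analyzed in both directions against vehicle.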

Read-out in assay [11]: Forkhead box O3 (FOXO3), FOXO3 (gene 2309)
As to the kind of experiment: LTEA_HepaRG_FOXO3: Life Technologies and Expression Analysis (LTEA) Assay for Forkhead box O3 (FOXO3) using HepaRG (AID 2283459). In a few lines:
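Differentiated human HepaRG cells in serum-free induction medium were exposed in duplicate for 48 h to eight half-log concentrations up to 100 uM in 0.5% DMSO. FOXO3 mRNA was quantified by qRT-PCR, normalized to ACTB, GAPDH and POLR2A, with bidirectional fitting versus DMSO.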

Read-out in assay [12]: ABC Transporter (ABCB1), ABCB1 (gene 5243)
The assay can be described thus: LTEA_HepaRG_ABCB1: Life Technologies and Expression Analysis (LTEA) Assay for ABC Transporter (ABCB1) using HepaRG (AID 2283460). In a few lines: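 Differentiated human HepaRG cells, plated 48 h then switched to serum-free induction medium, were exposed in duplicate to eight half-log concentrations up to 100 uM in 0.5% DMSO for 48 h. ABCB1 mRNA was measured by TaqMan qRT-PCR, normalized to ACTB/GAPDH/POLR2A.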

Read-out in assay [13]: growth arrest and DNA damage 45 (GADD45B), GADD45B (gene 4616)
As to the kind of experiment: LTEA_HepaRG_GADD45B: Life Technologies and Expression Analysis (LTEA) Assay for growth arrest and DNA damage 45 (GADD45B) using HepaRG (AID 2283461). In a few lines: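 qRT-PCR read-out (Fluidigm TaqMan, housekeeping-normalized) of mRNA change in human HepaRG cells after 48 h chemical exposure; 8-point curve, top 100 uM, half-log steps, 0.5% DMSO vehicle; gain or loss fitted relative to DMSO baseline.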

Read-out in assay [14]: ABC Transporter (ABCC3), ABCC3 (gene 8714)
As to the kind of experiment: LTEA_HepaRG_ABCC3: Life Technologies and Expression Analysis (LTEA) Assay for ABC Transporter (ABCC3) using HepaRG (AID 2283462). In a few lines: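 qRT-PCR read-out of ABCC3 transcript, normalized to three housekeeping genes (ACTB, GAPDH, POLR2A), after 48 h chemical exposure of human HepaRG cells. Eight half-log concentrations, highest 100 uM, in 0.5% DMSO; gain or loss fitted relative to DMSO baseline.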

Read-out in assay [15]: ABC Transporter (ABCB11), ABCB11 (gene 8647)
As to the kind of experiment: LTEA_HepaRG_ABCB11: Life Technologies and Expression Analysis (LTEA) Assay for ABC Transporter (ABCB11) using HepaRG (AID 2283463). In a few lines:
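Differentiated human HepaRG cells were exposed for 48 h in serum-free induction medium to eight half-log concentrations up to 100 uM in 0.5% DMSO. ABCB11 mRNA was quantified by qRT-PCR, normalized to ACTB, GAPDH and POLR2A, and fitted bidirectionally versus DMSO.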

Read-out in assay [16]: ABC Transporter (ABCC2), ABCC2 (gene 1244)
As to the kind of experiment: LTEA_HepaRG_ABCC2: Life Technologies and Expression Analysis (LTEA) Assay for ABC Transporter (ABCC2) using HepaRG (AID 2283464). In a few lines: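 qRT-PCR (TaqMan, Fluidigm array) read-out of ABCC2 mRNA, normalized to three housekeeping genes. Differentiated HepaRG cells were treated 48 h in serum-free induction medium with 8-point half-log series from 100 uM in 0.5% DMSO; curves fitted bidirectionally relative to DMSO.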

Read-out in assay [17]: Broad substrate specificity ATP-binding cassette transporter ABCG2 (Homo sapiens) (UniProt Q9UNQ0)
As to the kind of experiment: LTEA_HepaRG_ABCG2: Life Technologies and Expression Analysis (LTEA) Assay for ABC Transporter (ABCG2) using HepaRG (AID 2283465). In a few lines: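 Differentiated HepaRG cells in serum-free induction medium were exposed for 48 h, in duplicate, to eight half-log concentrations up to 100 uM in 0.5% DMSO. ABCG2 mRNA was measured by TaqMan qRT-PCR, normalized to ACTB, GAPDH and POLR2A, and fitted bidirectionally versus DMSO.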

Read-out in assay [18]: ATP-citrate lyase (ACLY), ACLY (gene 47)
As to the kind of experiment: LTEA_HepaRG_ACLY: Life Technologies and Expression Analysis (LTEA) Assay for ATP-citrate lyase (ACLY) using HepaRG (AID 2283466). In a few lines: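 Differentiated human HepaRG cells in serum-free induction medium exposed 48 h, in duplicate, to eight half-log concentrations from 100 uM top in 0.5% DMSO; ACLY mRNA measured by qRT-PCR, normalized to ACTB, GAPDH, POLR2A, fitted bidirectionally versus DMSO.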

Read-out in assay [19]: Cyclin D1 (CCND1), CCND1 (gene 595)
As to the kind of experiment: LTEA_HepaRG_CCND1: Life Technologies and Expression Analysis (LTEA) Assay for Cyclin D1 (CCND1) using HepaRG (AID 2283451). In a few lines: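 qRT-PCR (Fluidigm 96.96 array) read-out of transcript level, housekeeping-normalized (ACTB/GAPDH/POLR2A). HepaRG cells, 48 h chemical exposure, 8-point half-log series from 100 uM, 0.5% DMSO vehicle; gain or loss relative to DMSO baseline.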

In general, AC50 refers to the concentration at which the activity in the assay is half-maximal.

SMILES strings stand for the structures. Activity calls are given as the source filed them. The calls were made as follows: active = hit-call score of the fitted dose curve at least 0.9, where 1 is the maximum; inactive = score below 0.9.

Sequence of Broad substrate specificity ATP-binding cassette transporter ABCG2 (Homo sapiens) (Q9UNQ0 whole entry, looked up): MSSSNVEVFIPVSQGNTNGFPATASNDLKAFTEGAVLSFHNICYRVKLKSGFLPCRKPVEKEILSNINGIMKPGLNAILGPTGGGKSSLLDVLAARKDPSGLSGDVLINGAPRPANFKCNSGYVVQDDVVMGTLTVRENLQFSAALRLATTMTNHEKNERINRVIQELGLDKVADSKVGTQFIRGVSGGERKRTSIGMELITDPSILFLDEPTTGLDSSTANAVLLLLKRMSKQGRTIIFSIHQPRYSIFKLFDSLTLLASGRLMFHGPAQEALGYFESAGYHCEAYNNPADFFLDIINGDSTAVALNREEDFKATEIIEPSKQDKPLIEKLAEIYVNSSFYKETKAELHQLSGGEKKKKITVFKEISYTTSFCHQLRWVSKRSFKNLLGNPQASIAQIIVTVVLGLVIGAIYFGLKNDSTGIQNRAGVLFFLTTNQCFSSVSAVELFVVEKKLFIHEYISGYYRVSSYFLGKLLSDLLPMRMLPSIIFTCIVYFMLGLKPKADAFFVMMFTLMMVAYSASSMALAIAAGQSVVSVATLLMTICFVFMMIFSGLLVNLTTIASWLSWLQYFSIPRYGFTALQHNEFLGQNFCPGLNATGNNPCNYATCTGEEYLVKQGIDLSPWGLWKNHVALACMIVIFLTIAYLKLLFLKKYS
Sequence of Fatty acid synthase (Homo sapiens) (P49327 whole entry, looked up): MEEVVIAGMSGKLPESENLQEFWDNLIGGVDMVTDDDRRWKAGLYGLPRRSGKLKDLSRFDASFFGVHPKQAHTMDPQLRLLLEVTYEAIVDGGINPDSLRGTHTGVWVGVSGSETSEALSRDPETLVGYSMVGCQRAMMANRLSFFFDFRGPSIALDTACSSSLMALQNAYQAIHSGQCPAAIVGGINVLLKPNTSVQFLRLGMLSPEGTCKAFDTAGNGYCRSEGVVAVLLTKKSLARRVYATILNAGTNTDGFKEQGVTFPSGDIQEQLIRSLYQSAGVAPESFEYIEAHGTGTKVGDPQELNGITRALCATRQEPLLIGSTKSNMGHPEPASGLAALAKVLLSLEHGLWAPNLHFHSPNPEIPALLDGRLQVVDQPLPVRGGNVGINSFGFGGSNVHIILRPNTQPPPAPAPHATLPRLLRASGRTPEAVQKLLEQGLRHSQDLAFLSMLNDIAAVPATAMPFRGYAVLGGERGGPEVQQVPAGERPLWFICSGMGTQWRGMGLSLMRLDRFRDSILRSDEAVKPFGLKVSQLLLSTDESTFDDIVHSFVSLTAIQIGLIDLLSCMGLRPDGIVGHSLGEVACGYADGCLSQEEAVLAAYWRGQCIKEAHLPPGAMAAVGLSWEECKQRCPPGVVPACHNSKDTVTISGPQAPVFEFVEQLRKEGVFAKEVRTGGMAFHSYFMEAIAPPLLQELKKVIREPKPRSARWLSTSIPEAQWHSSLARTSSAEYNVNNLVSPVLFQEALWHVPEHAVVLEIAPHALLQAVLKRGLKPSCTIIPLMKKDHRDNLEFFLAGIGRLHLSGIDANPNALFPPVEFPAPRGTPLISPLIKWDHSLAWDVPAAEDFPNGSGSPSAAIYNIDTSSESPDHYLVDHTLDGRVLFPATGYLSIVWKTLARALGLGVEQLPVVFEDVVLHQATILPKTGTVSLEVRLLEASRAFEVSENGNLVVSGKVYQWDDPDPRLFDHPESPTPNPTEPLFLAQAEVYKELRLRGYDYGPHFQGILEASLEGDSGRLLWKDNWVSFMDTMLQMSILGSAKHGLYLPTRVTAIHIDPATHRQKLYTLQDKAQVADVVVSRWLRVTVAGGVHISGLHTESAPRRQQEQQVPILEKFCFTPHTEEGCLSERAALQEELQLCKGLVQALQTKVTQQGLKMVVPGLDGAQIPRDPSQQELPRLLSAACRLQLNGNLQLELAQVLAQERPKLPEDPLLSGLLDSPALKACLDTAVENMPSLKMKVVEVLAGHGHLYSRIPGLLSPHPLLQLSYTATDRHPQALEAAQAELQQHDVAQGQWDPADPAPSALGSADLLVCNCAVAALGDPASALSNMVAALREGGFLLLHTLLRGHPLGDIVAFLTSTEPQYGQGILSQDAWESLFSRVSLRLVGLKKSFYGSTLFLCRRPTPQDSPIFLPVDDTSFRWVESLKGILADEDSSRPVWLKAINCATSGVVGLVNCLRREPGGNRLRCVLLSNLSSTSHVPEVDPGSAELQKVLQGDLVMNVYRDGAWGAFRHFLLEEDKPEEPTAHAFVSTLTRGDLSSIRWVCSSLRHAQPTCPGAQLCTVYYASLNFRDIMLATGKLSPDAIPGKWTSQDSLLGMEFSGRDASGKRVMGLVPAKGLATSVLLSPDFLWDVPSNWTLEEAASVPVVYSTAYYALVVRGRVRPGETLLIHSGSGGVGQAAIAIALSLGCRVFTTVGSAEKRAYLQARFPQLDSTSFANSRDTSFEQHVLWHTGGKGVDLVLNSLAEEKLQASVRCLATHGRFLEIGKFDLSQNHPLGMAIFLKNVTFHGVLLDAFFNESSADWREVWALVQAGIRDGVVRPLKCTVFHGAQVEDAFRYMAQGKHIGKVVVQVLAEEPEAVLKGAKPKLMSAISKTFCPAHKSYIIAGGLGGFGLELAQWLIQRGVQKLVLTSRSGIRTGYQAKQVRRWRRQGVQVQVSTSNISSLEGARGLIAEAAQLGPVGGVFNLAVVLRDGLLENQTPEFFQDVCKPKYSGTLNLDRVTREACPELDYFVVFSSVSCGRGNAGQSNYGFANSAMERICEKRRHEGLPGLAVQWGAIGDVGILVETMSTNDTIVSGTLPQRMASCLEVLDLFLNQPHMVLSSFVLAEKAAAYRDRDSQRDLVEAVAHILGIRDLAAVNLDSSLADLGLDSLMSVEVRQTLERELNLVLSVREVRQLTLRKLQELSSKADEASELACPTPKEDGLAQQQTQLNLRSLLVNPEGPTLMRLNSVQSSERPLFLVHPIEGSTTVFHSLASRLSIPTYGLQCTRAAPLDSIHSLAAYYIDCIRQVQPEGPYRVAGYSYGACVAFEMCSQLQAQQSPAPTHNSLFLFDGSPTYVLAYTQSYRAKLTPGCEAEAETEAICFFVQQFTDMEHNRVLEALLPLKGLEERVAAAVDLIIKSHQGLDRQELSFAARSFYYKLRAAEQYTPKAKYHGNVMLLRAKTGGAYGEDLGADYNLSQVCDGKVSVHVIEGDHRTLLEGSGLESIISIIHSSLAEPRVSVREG

As to `CC(C)c1ccc(C(=O)N=C(N)N)cc1S(C)(=O)=O`, the concentration at half-maximal activity (AC50) was 0.669 µM (active) in [1]; 0.634 µM (active) in assay [3]; 0.361 µM (active) in assay [4]; 0.6 µM (active) in assay [7]; 0.361 µM (active) in [8]; 0.498 µM (active) in [9]. Further, the concentration at half-maximal activity (AC50) is 0.676 µM (active) in assay [10]; 0.264 µM (active) in [11]; 8.32 µM (active) in assay [12]; 0.392 µM (active) in assay [15]; 14 µM (active) in assay [16]; 0.681 µM (active) in [17]. In addition, the outcome in assay [2], in [5], in [6], in assay [13], in [14] and in assay [18] was inactive.

As for `CCCCCCCC=O`, the compound was classed as inactive in assay [1], in assay [2], in [3], in [4], in assay [6] and in assay [8]. Besides, the outcome in assay [9], in assay [10], in [11], in assay [12], in [13] and in assay [14] was inactive. Further, the compound was classed as inactive in assay [15], in assay [16], in assay [17] and in assay [18]. Further, the values for the concentration at half-maximal activity (AC50) in [5] and in [7] were 1.44 µM (active) and 50 µM (active), respectively.

With `COc1cc(S(=O)(=O)O)c(C)cc1N=Nc1c(O)ccc2cc(S(=O)(=O)O)ccc12`, the result in assay [1], in [2], in assay [3], in [4], in assay [19] and in [5] was inactive. Also, the compound was classed as inactive in assay [6], in [9], in [10], in assay [11], in assay [12] and in assay [13]. Further, the compound was called inactive in assay [14], in assay [16], in assay [17] and in assay [18].

As to `Cc1nc(C)nc(N2C[C@@H](C)N(c3ccnc([C@@H](C)O)n3)[C@@H](C)C2)n1`, the outcome in assay [1], in [2], in assay [3], in assay [4], in [19] and in [5] was inactive. In addition, the result in assay [6], in assay [7], in [9], in assay [10], in assay [11] and in [12] was inactive. The result in assay [13], in assay [14], in assay [16], in assay [17] and in [18] was inactive.
